According to PubChem BioAssay (EPA / NIEHS):
Values joined by “and” are separate entries in the source; they are usually repeats but may differ in a detail not shown here. Identical values can stand only once. Results filed as inconclusive are left out. Where a structure was tested more than once in an assay, its records may differ in their call. Active and inactive are the calls of the source. Rule for the calls: active = hit-call score of the fitted dose curve at least 0.9, where 1 is the maximum; inconclusive = response in the unintended direction; inactive = score below 0.9.

Tests used:
[1] = tested on: frog Estrogen Receptor (ER), gene 398734; test: ATG_frER1_XSP2: Attagene TRANS-FACTORIAL Multi-Species (XSP2) HepG2 Assay for frog Estrogen Receptor (ER) (AID 2283821);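 note: hits raise reporter mRNA above DMSO baseline so potency means agonist or activator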
Method in brief: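 HepG2 cells transiently transfected with GAL4-UAS reporter units expressing a chimeric frog ER-Gal4 protein; 24 h exposure. Reporter mRNA quantified by RT-PCR, fluorescent labelling and capillary electrophoresis; gain of signal fitted against DMSO baseline.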

[2] = target: GAL4 Transcription Factor (Internal Marker), GAL4 (gene 855828) (UniProt P04386); test: ATG_GAL4_XSP2: Attagene TRANS-FACTORIAL Multi-Species (XSP2) HepG2 Assay for GAL4 Transcription Factor (Internal Marker) (AID 2283814);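 note: GAL4 reporter mRNA background control in MRTU transfected cells not a receptor target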
Chain of GAL4 Transcription Factor (Internal Marker), GAL4 (gene 855828) (P04386 whole entry, looked up, the tested form may be a part): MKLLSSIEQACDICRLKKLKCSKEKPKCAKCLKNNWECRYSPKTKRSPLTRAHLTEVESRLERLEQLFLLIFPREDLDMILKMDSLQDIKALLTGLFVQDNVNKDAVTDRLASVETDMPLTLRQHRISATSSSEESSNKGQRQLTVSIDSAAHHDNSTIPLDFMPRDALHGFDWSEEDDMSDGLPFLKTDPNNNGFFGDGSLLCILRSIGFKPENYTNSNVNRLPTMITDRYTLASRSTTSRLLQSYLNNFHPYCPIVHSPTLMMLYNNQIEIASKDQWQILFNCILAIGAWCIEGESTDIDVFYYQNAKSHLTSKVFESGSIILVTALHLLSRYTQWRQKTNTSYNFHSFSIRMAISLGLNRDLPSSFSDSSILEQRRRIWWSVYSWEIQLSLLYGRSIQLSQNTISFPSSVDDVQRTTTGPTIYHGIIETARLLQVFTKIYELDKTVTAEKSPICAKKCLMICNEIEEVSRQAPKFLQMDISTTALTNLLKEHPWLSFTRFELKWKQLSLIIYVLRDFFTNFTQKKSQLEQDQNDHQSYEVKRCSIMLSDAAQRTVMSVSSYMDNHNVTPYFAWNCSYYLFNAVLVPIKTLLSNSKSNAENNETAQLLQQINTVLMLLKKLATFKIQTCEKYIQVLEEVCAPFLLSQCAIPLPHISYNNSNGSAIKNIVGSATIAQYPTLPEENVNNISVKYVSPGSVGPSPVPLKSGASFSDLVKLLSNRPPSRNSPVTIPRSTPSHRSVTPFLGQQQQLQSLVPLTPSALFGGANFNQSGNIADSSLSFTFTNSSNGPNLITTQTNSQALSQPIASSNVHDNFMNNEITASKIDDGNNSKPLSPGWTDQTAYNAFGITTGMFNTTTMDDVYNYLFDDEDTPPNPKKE
Method in brief: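 HepG2 cells transiently transfected with GAL4-UAS reporter units, stimulated with 3 nM 6-alpha-fluorotestosterone plus 1.5 nM norgestrel, dosed 24 h. Reporter mRNA by RT-PCR/capillary electrophoresis; gain-of-signal fit versus DMSO, background control.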

[3] = tested on: turtle Androgen Receptor (AR), gene 101947425; test: ATG_trAR_XSP2: Attagene TRANS-FACTORIAL Multi-Species (XSP2) HepG2 Assay for turtle Androgen Receptor (AR) (AID 2283815);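 for AC50: reporter mRNA from a Gal4 chimera of turtle AR measured by RT-PCR; potency for gain of reporter signal meaning activation above DMSO baseline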
Method in brief: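 HepG2 cells transiently transfected with GAL4-UAS reporter units for chimeric NR-Gal4 receptors; 24 h dosing in presence of 3 nM 6-alpha-fluorotestosterone and 1.5 nM norgestrel. Reporter mRNA by RT-PCR and capillary electrophoresis, gain of signal versus DMSO.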

[4] = tested on: zebrafish Estrogen Receptor (ER2a), gene 317734; test: ATG_zfER2a_XSP2: Attagene TRANS-FACTORIAL Multi-Species (XSP2) HepG2 Assay for zebrafish Estrogen Receptor (ER2a) (AID 2283818);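 note: hits raise reporter mRNA so AC50 reflects activation of zebrafish ER2a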
Procedure: ATG_XSP2_multi-species_TRANS is a cell-based, multiplexed assay created by modifying the existing Attagene TRANS-FACTORIAL system to include a panel of nuclear receptors from some or all the following species: human (Homo sapiens), mouse (Mus musculus), frog (Xenopus laevis), zebrafish (Danio rerio), chicken (Gallus gallus), and turtle (Chrysemys picta). The ECOTOX-FACTORIAL format uses HepG2, a human liver cell line, with measurements taken at 24 hours after chemical dosing in a 24-well plate. Xsp2 included 3 nM 6-alpha-fluorotestosterone and 1.5 nM norgestrel to stimulate the androgen receptor.ATG_zfER2a_XSP2 is one of 29 assay components measured or calculated from the ATG_XSP2_multi-species_TRANS assay. It is designed to make measurements of mRNA induction, a form of inducible reporter, as detected with fluorescence intensity signals by Reverse transcription polymerase chain reaction (RT-PCR) and Capillary electrophoresis technology.The assay endpoint ATG_zfER2a_XSP2 was analyzed in the positive analysis fitting direction relative to DMSO as the negative control and baseline of activity. Using a type of inducible reporter, measures of mRNA for gain-of-signal activity can be used to understand the reporter gene at the transcription factor-level as they relate to the gene ER. Furthermore, this assay endpoint can be referred to as a primary readout, because this assay has produced multiple assay endpoints where this one serves a reporter gene function. To generalize the intended target to other relatable targets, this assay endpoint is annotated to the nuclear receptor intended target family, where the subfamily is steroidal.
Human liver HepG2 cells are transiently transfected with multiple reporter transcription units (MRTUs) in 6-well plates using FuGene 6 reagent (Roche; 3 ml FuGene/1 mg DNA). The MRTU constructs are regulated by a cis-regulating element (promoter). […] A major difference between the CIS and TRANS system is that in CIS activities of endogenous TFs are measured, whereas the TRANS assay evaluates changes in activities of exogenous, chimeric NR-Gal4 proteins. […] At the end of 24 hour incubation, total RNA was isolated using TriZol reagent (Invitrogen). The isolated RNA is then reverse-transcribed using oligo(dT) primer and Mo-MLV reverse transcriptase (Invitrogen) with DNAse I (Ambion) treatment for 30 min. The one-tenth of the produced cDNA was amplified by PCR using Taq DNA polymerase (Invitrogen) and two reporter sequence-specific primers. The PCR products were fluorescently labeled by primer extension with 6-arboxyfluorescein (6-FAM) 5'-labeled reporter sequence-specific primer (2 min at 95 C, 20 s at 68 C and 10 min at 72 C) and these products were digested with 5U of HpaI (New England Biolabs) for 2h at 37 C. The fragments were purified using Qiaquick PCR columns (Qiagen), analyzed on an ABI 3130xL genetic analyzer (Applied Biosystems) with peak positions identified by using a set of X-rhodamine (ROX)-labeled MapMarker1000 molecular weight standards (BioVentures). The raw capillary electrophoresis data was processed using Attagraph software (Attagene).

[5] = tested on: chicken Androgen Receptor (AR), gene 422165; test: ATG_chAR_XSP2: Attagene TRANS-FACTORIAL Multi-Species (XSP2) HepG2 Assay for chicken Androgen Receptor (AR) (AID 2283819);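 note: hits raise reporter mRNA above DMSO so potency is for activation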
Method in brief: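 HepG2 cells transiently transfected with chicken AR–GAL4 chimeric reporter constructs, stimulated with 3 nM 6-alpha-fluorotestosterone plus 1.5 nM norgestrel, dosed 24 h. Reporter mRNA quantified by RT-PCR and capillary electrophoresis; gain of signal fitted versus DMSO.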

[6] = ATG_M_19_XSP2: Attagene TRANS-FACTORIAL Multi-Species (XSP2) HepG2 Assay for M32 Transcription Factor (Internal Marker) (AID 2283822)
Procedure: (§1) ATG_XSP2_multi-species_TRANS is a cell-based, multiplexed assay created by modifying the existing Attagene TRANS-FACTORIAL system to include a panel of nuclear receptors from some or all the following species: human (Homo sapiens), mouse (Mus musculus), frog (Xenopus laevis), zebrafish (Danio rerio), chicken (Gallus gallus), and turtle (Chrysemys picta). The ECOTOX-FACTORIAL format uses HepG2, a human liver cell line, with measurements taken at 24 hours after chemical dosing in a 24-well plate. Xsp2 included 3 nM 6-alpha-fluorotestosterone and 1.5 nM norgestrel to stimulate the androgen receptor.ATG_M_19_XSP2 is one of 29 assay components measured or calculated from the ATG_XSP2_multi-species_TRANS assay. It is designed to make measurements of mRNA induction, a form of inducible reporter, as detected with fluorescence intensity signals by Reverse transcription polymerase chain reaction (RT-PCR) and Capillary electrophoresis technology.This assay endpoint, ATG_M_19_XSP2, was analyzed in the positive analysis fitting direction relative to DMSO as the negative control and baseline of activity. […] Furthermore, this assay endpoint can be referred to as a secondary readout, because this assay has produced multiple assay endpoints where this one serves a background control function. […]
Human liver HepG2 cells are transiently transfected with multiple reporter transcription units (MRTUs) in 6-well plates using FuGene 6 reagent (Roche; 3 ml FuGene/1 mg DNA). […] A major difference between the CIS and TRANS system is that in CIS activities of endogenous TFs are measured, whereas the TRANS assay evaluates changes in activities of exogenous, chimeric NR-Gal4 proteins. […] The fragments were purified using Qiaquick PCR columns (Qiagen), analyzed on an ABI 3130xL genetic analyzer (Applied Biosystems) with peak positions identified by using a set of X-rhodamine (ROX)-labeled MapMarker1000 molecular weight standards (BioVentures). […]

[7] = tested on: zebrafish Estrogen Receptor (ER2b), gene 317733; test: ATG_zfER2b_XSP2: Attagene TRANS-FACTORIAL Multi-Species (XSP2) HepG2 Assay for zebrafish Estrogen Receptor (ER2b) (AID 2283823);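 note: fitted upward as reporter gain over DMSO so potency reflects activation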
Method in brief: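 Cells used were HepG2, transiently transfected with chimeric nuclear receptor-Gal4 reporter units. After 24 h of chemical treatment, reporter transcripts were amplified by RT-PCR, labelled and sized by capillary electrophoresis, with induction analysed relative to DMSO.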

[8] = target: zebrafish Estrogen Receptor (ER1), esr1 (gene 259252) (UniProt P57717); test: ATG_zfER1_XSP2: Attagene TRANS-FACTORIAL Multi-Species (XSP2) HepG2 Assay for zebrafish Estrogen Receptor (ER1) (AID 2283816)
Chain of zebrafish Estrogen Receptor (ER1), esr1 (gene 259252) (P57717 whole entry, looked up, the tested form may be a part): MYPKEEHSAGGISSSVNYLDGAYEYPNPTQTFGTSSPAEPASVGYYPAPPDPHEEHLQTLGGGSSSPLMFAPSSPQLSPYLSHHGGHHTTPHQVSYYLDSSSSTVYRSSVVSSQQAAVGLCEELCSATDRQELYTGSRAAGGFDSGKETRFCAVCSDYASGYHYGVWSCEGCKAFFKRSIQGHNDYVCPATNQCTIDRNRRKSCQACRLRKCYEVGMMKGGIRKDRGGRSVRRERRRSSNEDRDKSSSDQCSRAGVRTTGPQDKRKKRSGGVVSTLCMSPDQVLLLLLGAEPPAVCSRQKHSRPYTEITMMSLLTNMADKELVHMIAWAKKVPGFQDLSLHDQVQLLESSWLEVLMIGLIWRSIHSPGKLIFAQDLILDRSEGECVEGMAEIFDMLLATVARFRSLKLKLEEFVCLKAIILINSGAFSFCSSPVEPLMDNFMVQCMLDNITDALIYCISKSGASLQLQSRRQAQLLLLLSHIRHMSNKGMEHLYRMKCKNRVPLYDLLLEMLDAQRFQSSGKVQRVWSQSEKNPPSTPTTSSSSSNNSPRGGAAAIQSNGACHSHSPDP
Method in brief: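 HepG2 cells transiently transfected with a GAL4-UAS reporter and a chimeric zebrafish ER1-Gal4 construct, dosed 24 h. Reporter mRNA quantified by RT-PCR, labelling, HpaI digestion and capillary electrophoresis, relative to DMSO.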

[9] = target: chicken Estrogen Receptor (ERa), ESR1 (gene 396099) (UniProt P06212); test: ATG_chERa_XSP2: Attagene TRANS-FACTORIAL Multi-Species (XSP2) HepG2 Assay for chicken Estrogen Receptor (ERa) (AID 2283817);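 note: actives raise reporter signal above DMSO so AC50 reflects ER activation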
Chain of chicken Estrogen Receptor (ERa), ESR1 (gene 396099) (P06212 whole entry, looked up, the tested form may be a part): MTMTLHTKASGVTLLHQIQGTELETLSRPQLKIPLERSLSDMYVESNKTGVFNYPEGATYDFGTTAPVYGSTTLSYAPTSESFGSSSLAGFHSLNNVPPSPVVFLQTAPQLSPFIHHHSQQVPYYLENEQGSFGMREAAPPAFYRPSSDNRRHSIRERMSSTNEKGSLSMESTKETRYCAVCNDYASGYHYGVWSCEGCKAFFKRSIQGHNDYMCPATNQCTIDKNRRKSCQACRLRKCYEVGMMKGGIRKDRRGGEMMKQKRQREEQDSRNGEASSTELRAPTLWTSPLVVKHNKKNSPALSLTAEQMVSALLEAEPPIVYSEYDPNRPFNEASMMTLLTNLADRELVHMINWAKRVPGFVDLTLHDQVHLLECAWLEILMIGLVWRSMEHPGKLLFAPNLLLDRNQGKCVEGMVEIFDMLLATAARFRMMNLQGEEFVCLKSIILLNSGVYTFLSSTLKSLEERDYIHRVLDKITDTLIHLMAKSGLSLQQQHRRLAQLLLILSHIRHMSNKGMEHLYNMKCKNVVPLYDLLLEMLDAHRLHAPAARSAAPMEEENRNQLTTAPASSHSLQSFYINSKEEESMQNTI
Method in brief: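 Transiently transfected HepG2 cells expressing chimeric chicken ERa-GAL4 reporter units, dosed 24 h with 3 nM 6-alpha-fluorotestosterone and 1.5 nM norgestrel present. Reporter mRNA measured by RT-PCR and capillary electrophoresis; gain-of-signal fitted relative to DMSO.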

[10] = target: human Androgen Receptor (AR), AR (gene 367) (UniProt P10275); test: ATG_hAR_XSP2: Attagene TRANS-FACTORIAL Multi-Species (XSP2) HepG2 Assay for human Androgen Receptor (AR) (AID 2283820)
Chain of human Androgen Receptor (AR), AR (gene 367) (P10275 whole entry, looked up): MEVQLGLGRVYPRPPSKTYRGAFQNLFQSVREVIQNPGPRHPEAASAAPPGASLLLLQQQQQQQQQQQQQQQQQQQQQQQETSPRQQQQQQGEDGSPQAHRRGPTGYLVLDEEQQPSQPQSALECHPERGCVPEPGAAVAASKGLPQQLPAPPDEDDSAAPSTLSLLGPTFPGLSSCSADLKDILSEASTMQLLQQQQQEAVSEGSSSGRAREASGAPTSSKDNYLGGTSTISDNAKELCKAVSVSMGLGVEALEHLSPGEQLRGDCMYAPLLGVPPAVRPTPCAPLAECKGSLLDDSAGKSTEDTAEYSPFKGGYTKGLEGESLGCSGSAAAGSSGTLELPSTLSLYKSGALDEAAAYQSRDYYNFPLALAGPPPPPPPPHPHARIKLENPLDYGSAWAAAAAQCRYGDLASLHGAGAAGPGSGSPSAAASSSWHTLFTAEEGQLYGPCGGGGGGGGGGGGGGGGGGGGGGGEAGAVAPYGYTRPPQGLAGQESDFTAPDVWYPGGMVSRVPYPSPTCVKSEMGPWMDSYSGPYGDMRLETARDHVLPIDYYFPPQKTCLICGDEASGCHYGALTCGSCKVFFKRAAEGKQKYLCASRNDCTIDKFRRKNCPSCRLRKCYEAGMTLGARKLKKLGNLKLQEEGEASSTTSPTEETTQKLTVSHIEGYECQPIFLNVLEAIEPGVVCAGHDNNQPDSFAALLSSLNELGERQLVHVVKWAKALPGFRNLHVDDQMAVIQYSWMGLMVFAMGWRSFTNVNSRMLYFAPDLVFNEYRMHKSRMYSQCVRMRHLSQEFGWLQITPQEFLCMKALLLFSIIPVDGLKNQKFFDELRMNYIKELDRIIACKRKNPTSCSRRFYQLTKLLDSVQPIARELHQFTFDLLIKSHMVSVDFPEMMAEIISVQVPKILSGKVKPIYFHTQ
Procedure: as §1, with “receptor.ATG_hAR_XSP2” for “receptor.ATG_M_19_XSP2”, “technology.The” for “technology.This”, “endpoint ATG_hAR_XSP2” for “endpoint, ATG_M_19_XSP2,”, “primary” for “secondary”, “reporter gene” for “background control”

Measured: AC50

CN(CCOc1ccc(CC2SC(=O)NC2=O)cc1)c1ccccn1 (stereo not given)
inactive: [1]

CN(C)C(=N)N=C(N)N
inactive: [2] | [3] | [4] | [5] | [6] | [7]

O=c1cc(-c2ccccc2)oc2cc(O)cc(O)c12
active: [3] 1.41 µM | [8] 6.38 µM | [9] 7.18 µM and 2.51 µM | [4] 6.82 µM and 2.26 µM | [5] 1.51 µM | [10] 23.8 µM | [7] 14.2 µM and 5.28 µM
inactive: [8] | [5] | [10] | [1]

O=C(Oc1ccccc1)c1ccc(O)cc1
inactive: [2] | [3] | [8] | [9] | [5] | [1] | [6]
active: [8] 58.3 µM | [9] 27.8 µM | [4] 63.9 µM and 27.7 µM | [1] 27.2 µM | [7] 51.2 µM and 4.93 µM

CCCCCCCCCCCCN
inactive: [2] | [3] | [8] | [4] | [5] | [1] | [6] | [7]
active: [9] 48.3 µM | [4] 46.7 µM
